M1 PAM = human M1 muscarinic receptor positive allosteric modulators, primary screen, CHO-K1 cells, Fluo-8 calcium fluorescence, 1536-well | Muscarinic acetylcholine receptor M1 (Homo sapiens), P11229 | CHO-K1 hM1, ACh EC20; 0% = ACh EC20, 100% = maximal ACh | activation, % at 3 µM | 360,000 tested, 0.088% active; in the data active means activation above about 19%, passing the limit was not always enough
Target sequence (P11229 whole entry, looked up): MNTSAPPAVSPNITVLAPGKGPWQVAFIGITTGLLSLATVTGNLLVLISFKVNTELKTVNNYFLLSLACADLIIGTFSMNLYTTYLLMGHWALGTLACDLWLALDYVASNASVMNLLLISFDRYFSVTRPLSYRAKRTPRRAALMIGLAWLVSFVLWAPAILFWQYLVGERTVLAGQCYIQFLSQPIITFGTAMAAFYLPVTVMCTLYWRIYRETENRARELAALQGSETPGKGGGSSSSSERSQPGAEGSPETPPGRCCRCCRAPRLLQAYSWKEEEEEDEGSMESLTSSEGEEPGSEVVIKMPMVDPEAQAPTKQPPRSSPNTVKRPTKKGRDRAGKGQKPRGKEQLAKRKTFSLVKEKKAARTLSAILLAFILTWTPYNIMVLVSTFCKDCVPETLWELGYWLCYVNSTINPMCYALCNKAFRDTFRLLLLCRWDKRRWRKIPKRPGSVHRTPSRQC
CHRM1 agonist = human M1 muscarinic receptor agonists, primary screen, Fluo-8 calcium fluorescence, CHO-K1 cells, HTS; Muscarinic acetylcholine receptor M1 (Homo sapiens), P11229; CHO-K1 hM1, agonist mode; 0% DMSO, 100% acetylcholine EC100; activation, % at 3 µM; 360,000 tested, 0.33% active;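 active means activation above the run's mean compound activation plus 3 SD, cut at about 16% in these data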;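 further: peak over basal fluorescence ratio within a 140 s kinetic read after compound addition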
M1 antag = human M1 muscarinic receptor antagonists, primary screen, CHO-K1 cells, Fluo-8 calcium fluorescence, 1536-well. 360,000 tested, 1.3% active. AID 588852, 2011. CHO-K1 hM1, ACh EC80 antagonist. inhibition, % at 3 µM;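 active means percent inhibition above its own plate's cutoff, namely the mean of that plate's compound wells plus 3 SD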;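 further: peak over basal fluorescence ratio during 140 s after agonist addition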
SKN-1 block = suppressors of acrylamide-induced Pgst-4::GFP reporter in worms, primary screen, SKN-1 inhibitor project, whole organism, uHTS, GFP/RFP fluorescence ratio, strain VP596; C. elegans VP596 Pgst-4::GFP/RFP ratio, 24 h; inhibition, % at 21.8 µM; 360,000 tested, 0.49% active;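 active means interference check ratio from 0.5 to 1.5 plus GFP to RFP signal ratio inhibition reaching or exceeding a fixed threshold, cut at about 30% in these data, passing the limit was not always enough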
ATG4B inh = ATG4B protease inhibitors, primary screen, biochemical, fluorescence, uHTS. Cysteine protease ATG4B (Homo sapiens), Q9Y4P1. ATG4B cleavage of LC3-PLA2, NBD-HPC fluorescence, 1 h. inhibition, % at 8.33 µM. 340,000 tested, 0.51% active. AID 504462, 2011; in the data active means inhibition above about 40%
Myeloid diff 2 = induction of myeloid progenitor differentiation, primary screen, cell-based, flow cytometry, MLPCN library; ER-HoxA9 myeloid progenitors, lysozyme-GFP differentiation; calls only at 10 µM; 360,000 tested, 1% active; AID 624256, 2012;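 active means normalized GFP-positive differentiation at or above the plate's own cutoff, the solvent-only control mean plus 3 SD; inconclusive means no clear call, values can overlap the other calls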;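 further: cells exposed to compound for four days before flow analysis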
A number is an active result; n = inactive; u = inconclusive; x = not tested or not shown; + = active, no number. Only some compounds are listed: those with a hit (about 3.5% of all), similar ones and a draw of the others.

SMILES	M1 PAM	CHRM1 agonist	M1 antag	SKN-1 block	ATG4B inh	Myeloid diff 2
COc1cc(C(=O)NNC(=S)NC(=O)c2ccc(Cl)cc2)cc(OC)c1OC	n	32.8	n	n	n	n
COc1cccc(C(=O)N2CCC[C@H]2C(=O)N2CCC[C@H]2C(=O)N[C@H](C)c2ccccc2)c1	x	x	x	n	x	n
CN(C)CCOC(=O)C1(c2ccccc2)CCOCC1	n	n	23	n	n	n
CC1CCCN(C(=O)COC(=O)c2cc(-c3cccs3)nn2-c2ccccc2)C1 (stereo not drawn)	n	n	46.1	n	n	n
Brc1ccc(-c2c[n+]3c(n2-c2ccccc2)SCC3)cc1	n	n	72.9	n	n	n
COc1ccc(/C(N)=N/OC(=O)CCc2ccccc2)cc1OC	n	n	n	n	n	n
C[n+]1ccccc1N1CCN(c2ccccc2Cl)CC1	n	n	n	n	n	u
Cc1c(C(=O)NCc2cccc(C(F)(F)F)c2)sc(=O)n1Cc1ccccc1F	n	n	n	n	x	n
Cc1ccc(CN2CCC(n3nccc3NC(=O)c3ccccc3C)CC2)o1	n	n	n	35.5	n	n
O=C(Nc1ccncc1)c1ccc(Cl)c(S(=O)(=O)N2CCCC2)c1	n	n	n	n	n	n
CSc1ccc(CN2CCCC(N3CCN(c4ccccc4)CC3)C2)cc1 (stereo not drawn)	n	n	n	n	n	n
CCC(C(=O)NC1CCCCC1)n1c(SCc2cccc(C)c2)nc2ccncc21 (stereo not drawn)	n	n	n	n	n	n
Cn1cc([N+](=O)[O-])c(C(=O)N/N=C/c2cc3c(cc2Br)OCO3)n1	n	n	n	n	n	n
Cc1cc(N)n(-c2ccc3ccccc3c2)n1	n	n	n	n	n	+
Cc1cc2c(cc(C(=O)N3CCC(C(=O)N4CCCC4)CC3)n2Cc2c(F)cccc2Cl)o1	n	n	30	n	n	n
CCC(=O)N1N=C(c2cccs2)CC1c1ccco1 (stereo not drawn)	n	n	n	n	n	n
O=[N+]([O-])c1ccc(Nc2ccccc2O)c([N+](=O)[O-])c1	n	n	n	n	x	+
c1ccc(CSc2nccc(-c3ccco3)n2)cc1	n	n	n	43	n	n
Cc1noc(/C=C/c2ccccn2)c1[N+](=O)[O-]	n	n	n	n	n	+
COc1ccc(C(=O)NCCCC2CCCC2)cc1OC1CCN(C(C)C)CC1	n	n	n	n	x	n
CCOC(=O)c1cc(-c2ccco2)nc2c1c(C)nn2-c1ccccc1	n	n	n	40	n	n
O=C(Sc1ccc(Cl)cc1)c1ccccn1	n	n	n	55	n	n
Cc1oc(-c2ccc(Cl)cc2)nc1CN1CCC(C(=O)N2CCc3ccccc3C2)CC1	n	n	n	n	n	+
Cc1ccc(OCc2cc(C(=O)N3CCCCCCC3)no2)cc1C	n	n	n	n	n	n
COc1ccc(/C(C)=N/NC(=O)c2ccc(CSc3cccc4cccnc34)cc2)cc1OC	n	51	n	n	n	n
SMILES	M1 PAM	CHRM1 agonist	M1 antag	SKN-1 block	ATG4B inh	Myeloid diff 2
Cn1c(=O)n(C)c2cc(S(=O)(=O)Nc3cc(Cl)ccc3O)ccc21	n	n	n	n	n	n
COc1ccc(C2c3ccc(O)cc3Oc3ncn4nc(-c5cccnc5)nc4c32)cc1OC (stereo not drawn)	n	n	n	n	n	+
O=C(CCSc1nc(-c2ccco2)cc(C(F)(F)F)n1)Nc1ccc2c(c1)OCO2	n	n	n	n	n	n
OCC1(Cc2ccccc2)CCCN(Cc2ccc(-c3ccco3)cc2)C1 (stereo not drawn)	n	n	44.1	n	n	n
O=C1CCC/C(=N\NC(=O)c2ccc(COc3cccc4cccnc34)cc2)C1	n	n	n	n	n	n
CCCCCCCCN1C(=O)[C@H](CC(=O)NCc2cccc(C(F)(F)F)c2)C[C@@]2(C(=O)OC)CC(C)(C)CC=C12	x	x	x	n	x	n
Cc1cccc(CN2[C@H](CO)C=CS2(=O)=O)c1	n	n	n	n	x	n
O=C(NNC(=S)NC(=O)c1cccc([N+](=O)[O-])c1)c1ccc(O)cc1	n	n	n	n	n	n
O=C1C(=O)N(CCS(=O)(=O)c2ccccc2)c2ccc(Cl)cc21	n	17.2	n	n	n	x
COC(=O)c1ccccc1NC(=O)N1CCN(C/C=C/c2ccccc2)CC1	n	n	n	n	n	n
COc1ccc([C@H]2C(C#N)=C([S-])N[C@](C)(O)[C@@H]2[n+]2ccccc2)cc1	n	n	74	n	n	+
Brc1cccc(-c2nc3ccc(Br)cn3c2Cc2ccsc2)c1	n	n	n	47	x	n
Cc1c(Cl)cccc1NC(=S)N(CCCN1CCOCC1)Cc1cccs1	n	n	82	n	n	n
CN(C)S(=O)(=O)c1cccc(C(=O)OCC(=O)Nc2sccc2C(N)=O)c1	n	n	37	n	n	n
O=C1N/C(=N\S(=O)(=O)Cc2ccccc2)S/C1=C/c1cc([N+](=O)[O-])ccc1O	n	29	37	n	n	n
CC1(c2ccc(OC(F)F)cc2)NC(=O)N(CC(=O)Nc2ccc(OC(F)F)cc2)C1=O (stereo not drawn)	n	36.1	28.5	n	n	n
C[C@@H](CN1CCC[C@H]1CN1C(N)=NC[C@@H]1Cc1ccccc1)N1C[C@@H](Cc2ccccc2)N(CCc2ccc(Cl)c(Cl)c2)C1=N	n	n	68	n	n	n
Cc1ccc(NC(=O)NCC2CC2(Cl)Cl)cc1 (stereo not drawn)	n	n	n	n	n	x
Cn1c(SCC(=O)Nc2ccc3c(c2)CCC3)nnc1C1CC1	n	n	n	n	n	n
CC(C)C(=O)Nc1ccc(Oc2ccc3c(c2)C(=O)NC3=O)cc1	n	n	n	n	n	n
CCN1/C(=C/c2ccc3cc(C)ccc3[n+]2CC)Sc2cc(C)ccc21	n	26.3	67.4	n	n	u
CCOc1ccccc1OCC(=O)OCC(=O)c1c(N)n(CC(C)C)c(=O)n(C)c1=O	n	n	27.9	n	n	n
CCC(C)NC(=O)c1ccc(N2CC3CC(C2)c2cccc(=O)n2C3)c(NC(=O)c2c(F)cccc2F)c1 (stereo not drawn)	n	22	n	n	x	n
Cc1cccc(C(=O)O/N=C(\N)Cc2cccc3ccccc23)c1	n	n	n	n	46	n

Screens as filed in PubChem.
